Screening results (PubChem BioAssay)
H9c2 protect – protects H9c2 cardiomyocytes from peroxide injury; H2O2 injury protection, ATPLite, 2 h; protection from H2O2 cell death, % at 20 µM; actives 0.63% (n = 360,000);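 active = compounds giving at least 50% protection of heart cells from peroxide-induced death in the single-dose screen, raw or plate-pattern-corrected value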;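 note: 0% = DMSO wells with peroxide and 100% = DMSO wells without peroxide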
Calb FLC – C. albicans growth modulation with fluconazole | C. albicans CaCi-2 (fluconazole-resistant clinical isolate) + fluconazole, Alamar Blue growth, 48 h | growth inhibition, % (no concentration beside the values) | actives 0.57% (n = 300,000) | AID 1979;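 active = growth inhibition above about 58% in most replicates, limit read from the data, passing the limit was not always enough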;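 note: all wells also contain fluconazole at 8 µg/ml as a sub-toxic cotreatment; 0% = median of DMSO wells and 100% = median of geldanamycin control wells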
Efflux pump inh – blocks antifungal efflux pumps in multiplex yeast assay | actives 0.44% (n = 330,000) | S. cerevisiae Candida pump triplex, Nile Red efflux | inhibition, % at 10 µM;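 active = plate passing quality check with inhibition over a set limit, or well fluorescence over plate mean plus 4 SD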;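 note: Nile Red retained in pooled yeast measured as flow cytometry median fluorescence; 0% = buffer negative control and 100% = Enniatin B positive control; higher means more Nile Red kept so more efflux inhibition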
PHOSPHO1 inh – PHOSPHO1 (human) inhibition. Q8TCT1. recombinant PHOSPHO1, absorbance phosphatase assay. inhibition, % at 13.3 µM. actives 1.1% (n = 290,000). AID 1565; in the data active = inhibition above about 60%
Cl transport mod – modulates chloride dependent transport by human KCC2 | B-score of Tl+ flux slope (higher = more flux/activation; lower = inhibition) at 10 µM | actives 2.2% (n = 190,000) | KCC2 cells, thallium flux FluoZin-2 fluorescence | AID 1456;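 active = thallium flux slope and its plate-corrected score both differing from the plate sample mean at a set confidence after two filtering rounds, in either direction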;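 note: slope of fluorescence scaled to starting intensity during 10 to 20 s after thallium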
Target sequence (Q9H2X9 whole entry, looked up): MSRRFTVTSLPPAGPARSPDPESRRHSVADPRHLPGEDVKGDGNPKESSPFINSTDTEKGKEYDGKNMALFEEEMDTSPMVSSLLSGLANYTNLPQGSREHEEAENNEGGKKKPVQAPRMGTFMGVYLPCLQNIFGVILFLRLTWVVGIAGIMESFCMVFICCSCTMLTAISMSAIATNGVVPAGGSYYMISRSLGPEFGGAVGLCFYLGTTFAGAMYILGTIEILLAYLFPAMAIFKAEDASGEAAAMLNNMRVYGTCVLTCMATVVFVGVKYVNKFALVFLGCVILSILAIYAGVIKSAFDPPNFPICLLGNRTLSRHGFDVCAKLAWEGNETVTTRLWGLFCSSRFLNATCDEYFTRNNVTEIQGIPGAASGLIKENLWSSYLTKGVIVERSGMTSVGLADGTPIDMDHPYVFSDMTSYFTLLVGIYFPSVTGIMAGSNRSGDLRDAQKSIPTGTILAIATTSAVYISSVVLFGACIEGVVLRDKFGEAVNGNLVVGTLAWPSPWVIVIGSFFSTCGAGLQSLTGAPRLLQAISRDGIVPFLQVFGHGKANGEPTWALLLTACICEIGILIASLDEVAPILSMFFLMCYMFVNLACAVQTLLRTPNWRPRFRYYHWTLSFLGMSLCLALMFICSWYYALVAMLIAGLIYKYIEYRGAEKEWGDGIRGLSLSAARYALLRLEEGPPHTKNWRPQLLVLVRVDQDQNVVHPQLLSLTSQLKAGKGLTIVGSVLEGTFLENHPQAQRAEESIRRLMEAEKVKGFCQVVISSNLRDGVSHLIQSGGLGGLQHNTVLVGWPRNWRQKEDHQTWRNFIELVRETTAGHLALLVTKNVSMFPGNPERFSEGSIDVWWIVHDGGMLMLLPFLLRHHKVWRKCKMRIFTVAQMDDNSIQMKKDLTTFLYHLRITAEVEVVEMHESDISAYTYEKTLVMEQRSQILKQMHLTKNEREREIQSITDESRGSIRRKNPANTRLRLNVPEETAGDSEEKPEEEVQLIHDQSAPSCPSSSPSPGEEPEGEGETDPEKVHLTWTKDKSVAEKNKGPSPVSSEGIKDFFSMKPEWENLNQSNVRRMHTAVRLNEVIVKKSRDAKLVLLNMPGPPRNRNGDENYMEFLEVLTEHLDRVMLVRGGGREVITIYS
Active calls of the source: *; i = inactive; ? = inconclusive; . = no result given. Only some compounds are listed: those with a hit (about 3.3% of all), similar ones and a draw of the others.

SMILES	H9c2 protect	Calb FLC	Efflux pump inh	PHOSPHO1 inh	Cl transport mod
Cc1ccc(-c2nnc(SCc3ccc(C#N)cc3)n2Cc2ccco2)cc1	1.6	25.3	0.2	100.4*	-1.13
O=C(CSc1nc2ccccc2c(=O)n1Cc1ccc(Cl)cc1)NCc1cccs1	1.6	-5.4	0.1	-9.3	3.54
Clc1ccc(OCCn2ccnc2)c2ccccc12	-6.8	100.6*	-0.2	-40.9	.
CCc1ccc(C(=O)C(C)OC(=O)Cn2[nH]c(=O)c3ccccc3c2=O)cc1 (centres undefined)	44.3	.	0.1	.	.
CCOC(=O)c1c(-c2ccco2)csc1N	3.4	?	0.0	79.7*	1.02
CCOC(=O)c1c(C)c(C(=O)N2CCc3ccccc3C2)c(C)n1CC	9.7	-3.3	-0.2	-6.8	-4.56*
CCOc1ccc2c(c1)C(C)=CC(C)(C)N2S(=O)(=O)c1ccc(C)cc1	-18.1	112.5*	.	14.6	-2.05
COc1cc(CC(=O)Nc2nccs2)cc(OC)c1OC	1.9	105.7*	0.0	-8.1	-0.122
COc1ccc(Nc2nc(C(=O)N3CCc4ccccc4C3)cs2)cc1	1.0	19.4	0.1	-12.5	-0.971
O=S(=O)(O)c1cccc2c(N=Nc3ccc(O)c4ncccc34)cccc12	-10.7	84.0*	-0.2	14.0	.
CC(C)NC(=O)CCc1nc2cccnc2n1-c1ccccc1	11.2	-2.4	0.0	43.7	.
CC(=O)c1ccc(S(=O)(=O)N2CCN(C(=O)CCC3CCCC3)CC2)cc1	-4.0	.	.	.	.
CCOC(=O)C1=C(Cc2ccc(C)cc2)C(=O)c2ccccc2C1=O	.	28.4	0.3	44.1	0.0102
O=C(O)CCSc1nc2ccc(Br)cc2[nH]1	0.6	0.7	-0.2	66.3*	.
COc1cccc(NC(=O)CSc2nccn2-c2cccc(OC)c2)c1	3.3	-7.3	0.4	42.8	-0.00261
CCN(CC)c1ccc2cc(C(C)=O)c(=O)oc2c1	2.9	0.6	-0.1	1.5	i
CCCCOC(=S)NC(=O)c1sc2ccccc2c1Cl	-5.6	-3.1	-0.5	24.0	46.8*
CC1(C(=O)NS(=O)(=O)c2cccs2)CCN1C(=O)C1CC1 (centres undefined)	9.7	.	.	.	.
Cc1ccc(C(=O)NC(=S)Nc2ccccc2N2CCOCC2)cc1C	-4.8	-2.4	-0.1	12.3	.
CCOC(=O)C1=C(CSc2nc(-c3ccccc3)ccc2C#N)OC(N)=C(C#N)C1c1cccnc1 (centres undefined)	1.7	19.2	0.0	79.9*	0.0099
O=C(c1ccco1)[C@@H]1[C@@H]2C(=O)N(c3ccccc3)C(=O)[C@@H]2C2c3ccccc3C=CN21 (some centres undefined)	1.8	4.0	0.0	84.3*	.
O=C(CSc1ccc2ccccc2c1)N1CCN(c2ccc(O)cc2)CC1	1.3	-15.0	-0.2	6.2	-1.05
O=C(NC(=S)Nc1ccc([N+](=O)[O-])cc1)c1ccco1	-0.7	.	.	.	.
CCC(c1nnnn1Cc1ccco1)N(Cc1cc2cc(C)cc(C)c2[nH]c1=O)CC1CCCO1 (centres undefined)	61.5*	5.4	0.3	5.7	-0.362
CCC(C(=O)NC1CCCCCC1)n1nc(C)c2c(C)n(-c3ccccc3)nc2c1=O (centres undefined)	-4.3	-4.8	0.0	64.7*	.
SMILES	H9c2 protect	Calb FLC	Efflux pump inh	PHOSPHO1 inh	Cl transport mod
CCOC(=O)c1c(-c2cccs2)csc1N	3.8	48.6	-0.1	-69.8	-0.3
CCOc1ccc(Nc2nc(Cc3nnc(SCC(=O)NCC4CCCO4)n3C)cs2)cc1 (centres undefined)	2.6	-3.1	0.1	61.5*	0.963
Cc1ccc(C)c(S(=O)(=O)C(C#N)c2nc3ccccc3nc2N2CCCC2)c1 (centres undefined)	7.1	-16.4	0.0	72.5*	-2.14
CCNC(=S)N/N=C1\CCCCc2ccccc21	-1.9	-24.0	0.2	7.9	6.59*
COc1ccc2oc(C(=O)Nc3ccccc3N3CCOCC3)c(C)c2c1	1.5	-2.6	0.2	.	.
Cc1nc(-c2nc(-c3c(C(=O)NNC(=O)Nc4cccc(Cl)c4)noc3C)cs2)cs1	3.4	-0.5	0.2	22.5	0.603
COc1ccc(S(=O)(=O)N2CCOCC2)cc1NC(=O)c1cccc2c(=O)c(C)c(-c3ccccc3)oc12	71.3*	0.9	-0.5	-7.1	-2.82
Cc1ccc(C2/C(=C(/O)c3ccccc3)C(=O)C(=O)N2CCN2CCOCC2)o1 (centres undefined)	6.9	4.4	0.1	75.5*	.
Cc1cc(OC(C)C(=O)NCc2ccncc2)c2c(C)c(C)c(=O)oc2c1 (centres undefined)	2.2	.	0.3	34.1	.
Cc1ccc(-c2nc3c(Cl)cc(Cl)cc3c(=O)n2O)cc1	6.6	95.7*	0.5	.	.
Cc1cccc2cc(COC(=O)c3cccnc3)c(=O)[nH]c12	9.9	-4.3	0.0	78.4*	0.0261
CC(C)/C=C/C(=O)N1CCC(N2CCC(C(=O)NCc3ccccn3)CC2)CC1	1.5	0.1	0.6	70.1*	.
CCCc1cc(C(=O)N2CCCC(Cc3ccccc3C)(C(=O)OCC)C2)no1 (centres undefined)	-1.5	-0.6	-0.1	34.4	.
CCCCOC(=O)NS(=O)(=O)c1sc(CC(C)C)cc1-c1ccc(Cn2c(CC)nc3c(C)cc(C)nc32)cc1	.	.	0.2	.	.
Cc1cc(NC(=O)COc2ccc3c(C)c(C)c(=O)oc3c2)no1	-11.0	.	.	.	.
CCc1n[nH]c(=S)n1/N=C/c1ccc2c(c1)OCO2	1.3	38.0	-0.1	102.6*	-0.166
O=C(Cn1cnc2c(NCc3ccccc3)ncnc21)NCCc1cc2ccccc2[nH]1	-5.7	.	0.1	.	.
Cn1c(N)c(C(=O)Nc2ccc3ccccc3c2)sc1=S	-6.3	-11.2	0.0	96.2*	0.263
C[C@H](CO)N1C[C@H](C)[C@@H](CN(C)C(=O)Nc2ccc(C(F)(F)F)cc2)Oc2ccc(NC(=O)CCC(F)(F)F)cc2C1=O	-0.8	.	0.4	.	.
O=C(CCN1CCN(C(c2ccccc2)c2ccccc2)CC1)N/N=C/c1ccc(O)cc1O	60.7*	-3.2	-0.2	-16.2	-0.139
Cc1c(Cl)ccc2c1NC(=O)[C@]21N[C@@H](Cc2ccccc2)[C@H]2C(=O)N(c3ccc(F)cc3)C(=O)[C@H]21	11.9	89.1*	0.1	5.5	1.31
CCOC(=O)c1cccc(NC(=O)COc2ccc([N+](=O)[O-])cc2)c1	5.1	4.4	0.1	44.0	-2.23
CCC1CCCCN1CCCNC(=O)C1CC(=O)N(CCc2ccccc2)C1 (centres undefined)	5.1	0.1	-0.3	32.4	.
CN1CCN(C(=O)c2cnn(-c3ccccc3)c2NC(=O)c2ccccc2)CC1	3.2	93.7*	-0.1	28.8	0.537
CC(Oc1ccc(Cl)cc1Cl)C(=O)NC(=S)N1CCc2ccccc21 (centres undefined)	18.6	14.9	-0.1	-20.1	43.6*
